SMARCA2 act: SMARCA2 function activation, primary screen | MG213 cells, MMTV-luciferase reporter, dexamethasone, overnight | activation, % at 9.1 µM | 1% of 370,000 active; in the data active means activation above about 7.8%;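 further: 0% = vehicle wells and 100% = reference activator wells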
hcDAF12 agonist: activates DAF-12 receptor from parasite H. contortus; HEK293 hcDAF-12 lit1-tk-luc reporter, luminescence; 0% DMSO, 100% Δ7-dafachronic acid; activation, % at 6.8 µM; 1.4% of 370,000 active; AID 652067;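 active means activation above the mean of all tested compounds plus 3 SD, cut at about 5.5% in these data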;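 further: 100% = response to 3 µM Δ7-dafachronic acid high control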
DAX1 inh-1: NR0B1 (DAX1) inhibition; P51843; 0.99% of 340,000 active; inhibition, % at 6.75 µM; HEK293 Gal4-DAX1 luciferase reporter, luminescence;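 active means inhibition above the mean over all tested compounds plus 3 SD, cut at about 4.2% in these data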;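 further: 0% = DAX1-transfected cells with DMSO and 100% = empty-vector control cells with DMSO; inhibition shows as a rise in luminescence from relieved DAX1 repression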
Target sequence (P51843 207-470 limits assumed): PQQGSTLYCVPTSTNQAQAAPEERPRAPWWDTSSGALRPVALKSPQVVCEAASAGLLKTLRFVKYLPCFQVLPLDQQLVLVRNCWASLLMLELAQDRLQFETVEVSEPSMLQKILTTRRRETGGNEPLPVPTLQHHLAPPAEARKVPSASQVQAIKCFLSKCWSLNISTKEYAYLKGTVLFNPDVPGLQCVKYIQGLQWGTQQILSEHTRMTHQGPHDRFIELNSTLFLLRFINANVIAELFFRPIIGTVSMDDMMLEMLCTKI
ssDAF12 agonist: S. stercoralis DAF-12 activation, primary screen. HEK293 ssDAF-12/GRIP1 lit1-tk-luc reporter, luminescence; % of 3 µM dafachronic acid response. activation, % at 6.8 µM. 1% of 370,000 active. AID 652126;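 active means activation above the mean over all tested compounds plus 3 SD, cut at about 0.9% in these data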;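 further: 0% = DMSO-only wells and 100% = 3 µM delta7-dafachronic acid wells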
DAX1 inh-2: inhibitors of DAX1 repression of SF-1 activated StAR promoter | HEK293T StAR-luciferase reporter, SF-1/DAX-1 repression relief | inhibition, % at 6.8 µM | 1.1% of 370,000 active | AID 652010;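 active means inhibition above the mean over all tested compounds plus 3 SD, cut at about 3.6% in these data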;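 further: 0% = DAX-1 cells with DMSO and 100% = cells lacking DAX-1 with DMSO; higher inhibition means more luminescence from relief of DAX-1 repression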
hgDAF12 agonist: activates the H. glycines DAF-12 receptor ligand-binding domain; HEK293 GAL4-hgDAF12 UAS-luciferase reporter, agonist luminescence; normalized to butyrate control; activation, % at 6.8 µM; 1.8% of 370,000 active;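 active means activation above a cutoff set at the mean of all screened compounds plus 3 SD, cut at about 10% in these data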;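 further: 0% = DMSO wells and 100% = sodium butyrate wells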
* marks the source's active call; other numbers are inactive results; x = not tested or not shown. Shown are actives, neighbours in structure and some others; about 4.8% of the full set was active somewhere.

SMILES	SMARCA2 act	hcDAF12 agonist	DAX1 inh-1	ssDAF12 agonist	DAX1 inh-2	hgDAF12 agonist
O=C(CCCc1ccccc1)Nc1ccccc1[N+](=O)[O-]	5	1	5.0*	0	1	4
COc1cccc(C2Oc3ccccc3C3CC(c4cccs4)=NN32)c1 (stereo not drawn)	4	5.8*	x	-1	1	7
COc1ccc(S(=O)(=O)N2CCC(C(=O)N[C@@H](C)C(=O)NCc3ccco3)CC2)cc1	1	0	2	-1	-1	0
O=C(c1cc2cc(Cl)ccc2[nH]1)N1CCN(C(=O)c2ccco2)CC1	-2	5.9*	0	0	1	1
COc1ccc(C)cc1S(=O)(=O)N(C)CC(=O)N1CCCC1	-1	-2	4.8*	-1	0	-3
Cc1cccc(NC(=O)c2cnc3sccn3c2=O)c1C	6	2	x	0	3.9*	12*
Cn1cnc(S(=O)(=O)NCc2cccs2)c1	0	0	3	1.6*	0	1
CCN(CC)C(=O)C(c1ccccc1)S(=O)(=O)N1CCOCC1 (stereo not drawn)	0	-1	0	-1	-1	1
CC(NC(=O)Cc1ccccc1[N+](=O)[O-])c1ccccc1 (stereo not drawn)	1	6.3*	x	0	0	6
Cn1c(Oc2ccncc2)nc2cc(-c3ccsc3)sc2c1=O	1	-2	x	-1	0	1
O=C(O)C(=O)Cc1c[nH]c2ccccc12	0	1	2	1.2*	-1	3
Cc1ccc(NC(=O)c2ccc(Cl)c(S(=O)(=O)NCc3ccco3)c2)c(O)c1	-4	5	2	1	3.9*	4
COC(=O)c1c(C)oc(C)c1S(=O)(=O)N1CCCC1	0	-1	4.4*	-1	0	-1
CCOC(=O)[C@H]1[C@H]2COc3cc(OC)ccc3[C@@H]2N2C(=O)CN(CC3CCCO3)C(=O)[C@@]12C (stereo partly drawn)	-2	1	3	-1	0	0
O=C(CCCCCN1C(=O)c2ccccc2C1=O)Nc1ccc(C(=O)O)cc1	-2	2	1	-1	0	1
COc1ccc(-n2cc(CNCCCn3ccnc3)c(-c3cccc(F)c3)n2)cc1	4	-1	5.4*	-2	0	-2
CC(=O)Nc1ccc(NC(=O)Cn2c(=O)n(-c3ccc(C)cc3)c(=O)c3oc4ccccc4c32)cc1	-2	-2	-1	-1	-1	2
COc1cc(-n2c(C)nc3cc(C(=O)N4CC(C)CC(C)C4)ccc32)cc(OC)c1OC (stereo not drawn)	-6	-3	x	-2	0	-2
Cc1nc2ccc(NC(=O)C3(C)CCCN(C(C)C)C3)cc2o1 (stereo not drawn)	-1	-2	x	-1	0	0
COc1cc(S(=O)(=O)n2c(C)nc3ccccc32)ccc1F	-2	-1	1	-1	-1	4
O=C(Nc1cccc(S(=O)(=O)N2CCOCC2)c1)c1cc(=O)[nH]c2ccccc12	0	-2	0	-1	-1	1
COc1cc(C2C(C#N)=C(N)Oc3cc(O)ccc32)cc(OC)c1OC (stereo not drawn)	-4	0	0	-1	0	-1
NC(=O)c1c[nH]c2ccccc12	2	4	1	-1	0	-1
Cc1ccccc1N(CC(=O)N/N=C/c1ccc(F)cc1)C(=O)c1ccccc1	-4	-3	-1	0.9*	0	0
Cc1cc(N/C=C/C(=O)c2ccc(Br)cc2)no1	4	2	0	0	1	4
Cc1ccc(NC(=O)Nc2ccc3c(c2)N(C)C(=O)CS3)nc1	-5	-3	-3	-2	-1	-4
CCOC(=O)[C@@H]1[C@H]2COc3ccccc3[C@@H]2N2C(=O)N(c3ccc(C)cc3)C(=O)[C@]12C	x	x	2	x	x	x
COc1ccc(OCC(=O)Nc2nccs2)cc1	1	6.1*	-2	0	3	8

Source: PubChem (The Scripps Research Institute Molecular Screening Center)
